Data taken from PubChem BioAssay (NCATS).
Several values for one entry are separate records, joined by “and”; a condition that tells them apart may be missing. Equal entries are not always repeated. Results filed as inconclusive are left out. Entries that show only a call come without a potency. Activity calls are given as the source filed them. Unless noted, the call rests on the fitted dose curve; in most records, active means well fitted curve in the direction sought with a large enough effect; inconclusive means small, poorly fitted or top-dose-only effect, or another doubt; inactive means no such curve, though single readings can be large; an effect the other way counts as inactive or inconclusive.

Tests used:
[1] = target: T1, Hexokinase-4 (Homo sapiens) + Glucokinase regulatory protein (Homo sapiens) (UniProt P35557+Q14397); assay: qHTS assay for inhibitors of recombinant human GCK-GKRP interaction: Diaphorase-coupled assay (AID 743205)
Procedure, shortened: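 A kinetic fluorescence read (Ex 525/Em 590 nm, every minute for 30 minutes) tracked resorufin from a G6PDH-diaphorase coupled GCK reaction. It contained 10 nM GST-GCK, 10 nM FLAG-GKRP, 5 mM glucose, 0.4 mM ATP in Hepes pH 7.6. Normalized to with/without-enzyme DMSO controls.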

[2] = target: T1, Hexokinase-4 (Homo sapiens) + Glucokinase regulatory protein (Homo sapiens); assay: qHTS assay for inhibitors of recombinant human GCK-GKRP interaction: ADP-Glo assay (AID 743206)
Procedure, shortened: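 Pin-transferred compounds meet a 15 nM GST-GCK/15 nM FLAG-GKRP/2 uM S6P mix (dispense concentrations). ATP is then added to 0.4 mM final with 5 mM glucose, and the reaction runs 60 min at room temperature. ADP is quantified luminescently.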

[3] = target: T1, Hexokinase-4 (Homo sapiens) + Glucokinase regulatory protein (Homo sapiens); assay: qHTS assay for inhibitors of recombinant human GCK-GKRP interaction: HTRF assay (AID 743207)
Procedure, shortened: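 After 60 min equilibration at room temperature with anti-FLAG XL665 and anti-GST antibodies, FRET ratio (665/615 nm, excitation 320 nm) was read. Proteins: GST-GCK and FLAG-GKRP, each 5 nM, plus 2 uM S6P, pH 7.1 buffer; GCK-free wells define minimum signal.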

[4] = qHTS Assay for Identifying Gametocytocidal Compounds (AID 743244);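 further: actives lower the fluorescent signal which means gametocytes are killed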; conditions: P. falciparum 3D7 stage III-V gametocytes, alamarBlue, 72 h; max response: stronger effect = lower value
Procedure, shortened: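 Viability read-out was resazurin reduction (alamarBlue, 24 h) measured at Ex 525/Em 598 nm. Beforehand, late-stage (III-V) 3D7 P. falciparum gametocytes at 20,000 cells/well were incubated with compound 72 h at 37C under 5% CO2.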

[5] = qHTS assay for measurement of the activity of small molecule inhibitors on Zika virus induced Caspase-3 activity in human astrocytoma cells (AID 1224859); further: potency means the concentration at half of the fitted maximal effect
Procedure, shortened: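 Luminescent caspase-3/7 read-out (30 min reagent, room temperature) in human SNB-19 cells infected 6 h with ZIKV (2 FFU/cell) after 1 h compound pre-incubation; Data were normalised to uninfected and infected wells.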

[6] = qHTS profiling of the MIPE4 collection as inhibitors of Plasmodium falciparum (3D7) proliferation (AID 743344; call rule not given here); conditions: P. falciparum 3D7 in erythrocytes, SYBR Green DNA fluorescence, 72 h; at 28.5 µM (top of the series)
Procedure, shortened: (§1)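 Parasite DNA was quantified by SYBR Green I fluorescence (ex 485, em 535 nm) after overnight lysis in saponin/Triton buffer at room temperature. Cultures at 0.3% parasitemia and 2.5% hematocrit were first exposed to compound for 72 h at 37 C; signals were normalised to artemisinin (0.29 uM) and vehicle wells.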

[7] = qHTS profiling of the MIPE4 collection as inhibitors of Plasmodium falciparum (DD2) proliferation (AID 743345; call rule not given here); conditions: P. falciparum Dd2 in erythrocytes, SYBR Green DNA, 72 h; at 28.5 µM (top of the series)
Procedure, shortened: as §1

[8] = qHTS profiling of the MIPE4 collection as inhibitors of Plasmodium falciparum (DD2) proliferation (Rep 2) (AID 743346; call rule not given here); conditions: P. falciparum Dd2 in erythrocytes, SYBR Green DNA, 72 h; at 28.5 µM (top of the series)
Procedure, shortened: as §1

[9] = qHTS profiling of the MIPE4 collection as inhibitors of Plasmodium falciparum (HB3) proliferation (AID 743347; call rule not given here); conditions: P. falciparum HB3 in erythrocytes, SYBR Green DNA, 72 h; at 28.5 µM (top of the series)
Procedure, shortened: as §1

[10] = qHTS assay for cell viability of HEK293 cells (AID 743288); conditions: ATP luminescence (CellTiter-Glo), 18 h; max response: stronger effect = lower value; further: nearly all actives have a fitted effect of over 50% in size
Procedure, shortened: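 Readout is luciferase-coupled ATP content (CellTiter-Glo luminescence, 30 min room temperature) as a measure of metabolically competent cells. Parental HEK293 cells were plated 5 h or more before compound addition, then treated 18 h at 37 C.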

[11] = qHTS assay for cell viability of the p53RE-bla HCT-116 cell line (AID 743292); further: nearly all actives have a fitted effect of over 55% in size
Procedure, shortened: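 ATP-based luminescent viability (CellTiter-Glo, 30 min RT) after 16 h compound treatment at 37 C of p53RE-bla HCT-116 cells, seeded at 4,000 cells/well and rested 5 h before dosing.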

T1 sequence (P35557 whole entry, looked up): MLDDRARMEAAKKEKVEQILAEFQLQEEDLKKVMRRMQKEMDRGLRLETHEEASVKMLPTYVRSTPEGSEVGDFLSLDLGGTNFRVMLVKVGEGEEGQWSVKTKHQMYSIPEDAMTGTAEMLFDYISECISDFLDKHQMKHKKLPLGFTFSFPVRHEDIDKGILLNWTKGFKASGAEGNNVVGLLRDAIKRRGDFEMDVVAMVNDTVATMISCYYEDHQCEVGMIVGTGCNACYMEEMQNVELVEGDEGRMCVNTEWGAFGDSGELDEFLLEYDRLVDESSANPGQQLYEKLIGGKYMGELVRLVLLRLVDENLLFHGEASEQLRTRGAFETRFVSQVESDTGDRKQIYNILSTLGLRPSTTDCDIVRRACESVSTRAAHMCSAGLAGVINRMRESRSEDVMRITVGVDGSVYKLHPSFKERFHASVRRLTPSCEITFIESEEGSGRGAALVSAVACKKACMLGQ
T1 sequence (Q14397 whole entry, looked up): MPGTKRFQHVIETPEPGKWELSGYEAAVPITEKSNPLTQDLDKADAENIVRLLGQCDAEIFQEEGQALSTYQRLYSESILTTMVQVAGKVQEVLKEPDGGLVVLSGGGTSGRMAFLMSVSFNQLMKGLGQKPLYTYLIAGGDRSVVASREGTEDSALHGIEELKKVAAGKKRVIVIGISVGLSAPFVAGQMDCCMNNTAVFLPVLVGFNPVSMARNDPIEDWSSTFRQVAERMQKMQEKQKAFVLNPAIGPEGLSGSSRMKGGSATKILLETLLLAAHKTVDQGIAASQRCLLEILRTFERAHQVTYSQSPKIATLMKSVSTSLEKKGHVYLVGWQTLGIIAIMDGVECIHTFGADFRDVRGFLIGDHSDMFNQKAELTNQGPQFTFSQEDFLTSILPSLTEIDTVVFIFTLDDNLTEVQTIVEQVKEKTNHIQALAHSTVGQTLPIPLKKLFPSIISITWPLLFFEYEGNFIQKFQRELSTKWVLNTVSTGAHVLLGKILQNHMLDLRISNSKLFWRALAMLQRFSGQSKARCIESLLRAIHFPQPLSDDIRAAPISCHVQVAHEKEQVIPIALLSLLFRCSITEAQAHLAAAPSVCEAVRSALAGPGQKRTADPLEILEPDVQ

NC(CCCP(=O)(O)O)C(=O)O (stereo not given)
outcome [1]: inactive
Potency [2]: inactive
Potency [3]: inactive
max response [4]: 8.77% (inactive)
Potency [5]: inactive

C[N+]1(C)C2CC(OC(=O)[C@H](CO)c3ccccc3)CC1C1OC12 (stereo not given in full)
outcome [1]: inactive
Potency [2]: inactive
Potency [3]: inactive
max response [4]: -7.69% (inactive) and 8.7% (inactive)
Potency [5]: inactive

CC(=O)SCC[N+](C)(C)C
outcome [1]: inactive
Potency [2]: inactive
Potency [3]: inactive
max response [4]: 9.88% (inactive)
Potency [5]: inactive

C[N+](C)(CCCCCC[N+](C)(C)CCCN1C(=O)c2cccc3cccc(c23)C1=O)CCCN1C(=O)c2cccc3cccc(c23)C1=O
outcome [1]: inactive
Potency [2]: inactive
Potency [3]: inactive
max response [4]: -6.11% (inactive)
parasite growth, % of DMSO control [6]: 5.01%
parasite growth remaining, % of DMSO control (lower = more inhibition) [7]: 5.17%
parasite growth, % of control (lower = inhibition) [8]: 6.76%
growth, % of control [9]: 4.26%
Potency [5]: inactive

COc1ccc(NC(=O)/C=C/c2ccc(Cl)cc2)cc1
outcome [1]: inactive
Potency [2]: inactive
Potency [3]: inactive
max response [4]: 30.8% (inactive)
Potency [5]: 5.62 µM (active)

COc1ccccc1N1CCN(CCCCNS(=O)(=O)c2cccc3c(N(C)C)cccc23)CC1
outcome [1]: inactive
Potency [2]: inactive
Potency [3]: inactive
max response [4]: 10.4% (inactive)
Potency [5]: inactive

COc1ccccc1N1CCN(CCN(C(=O)c2ccc(I)cc2)c2ccccn2)CC1
outcome [1]: inactive
Potency [2]: inactive
Potency [3]: inactive
max response [4]: 4.76% (inactive)
Potency [5]: inactive

CN1CCC[C@H]1c1cccnc1
outcome [1]: inactive
Potency [2]: inactive
Potency [3]: inactive
max response [10]: -10.2% (inactive) and -14.6% (inactive)
Potency [11]: inactive
Potency [5]: inactive
